Calls of active or inactive are those of the source. No rule for the calls is given here.
Potency is read from the fitted curve at half-maximal effect.

The nature of one assay: Immunotoxin (HA22) sensitization/mitigation study. Vehicle arm (PBS) (AID 1159510). Conditions: cancer cells viability with PBS vehicle (HA22 study); series mostly up to 46.1 µM; viability (% of control): at the top concentration.
For `C#Cc1cccc(Nc2ncnc3cc(OCCOC)c(OCCOC)cc23)c1`, the Potency is 16.6 µM (active). On the same count and under the same terms, next, `Cc1nc(Nc2ncc(C(=O)Nc3c(C)cccc3Cl)s2)cc(N2CCN(CCO)CC2)n1`: 5.9 µM (active). `Nc1cccc2c1CN(C1CCC(=O)NC1=O)C2=O` (stereo unspecified): the “viability (% of control)” value is 92.4% [at 92.2 µM] (inactive).

Take `CC(c1cc2ccccc2s1)N(O)C(N)=O` (stereo unspecified): the “viability (% of control)” value was 88.3% [at 92.2 µM] (inactive). The same measure, in the same setting: next, `COc1ccc2nc(S(=O)Cc3ncc(C)c(OC)c3C)[nH]c2c1` (stereo unspecified): 85% (inactive).

As to `O=C(CCCCCCC(=O)Nc1ccccc1)NO`, the Potency was 0.0959 µM (active). As for `CC(=O)O[C@@]12CO[C@@H]1C[C@H](O)[C@@]1(C)C(=O)[C@H](O)C3=C(C)[C@@H](OC(=O)[C@H](O)[C@@H](NC(=O)OC(C)(C)C)c4ccccc4)C[C@@](O)([C@@H](OC(=O)c4ccccc4)[C@H]21)C3(C)C`, the “viability (% of control)” value was 7.56% (inactive). Take `Cc1oncc1C(=O)Nc1ccc(C(F)(F)F)cc1`: the Potency was 20.9 µM (active). On to `CNC(=O)c1cc(Oc2ccc(NC(=O)Nc3ccc(Cl)c(C(F)(F)F)c3)cc2)ccn1`, for which the Potency is 14.8 µM (active). The same measure, in the same setting: the result for `CC(C)C[C@H](NC(=O)[C@H](Cc1ccccc1)NC(=O)c1cnccn1)B(O)O` reads 0.0037 µM (active).

Another assay in a line: Immunotoxin (SS1P) sensitization/mitigation study. Vehicle arm (DMEM) (AID 1159513). Conditions: cell viability with vehicle (DMEM); series mostly up to 46.1 µM; activity, % of control (viability): at the top concentration.
For `C#Cc1cccc(Nc2ncnc3cc(OCCOC)c(OCCOC)cc23)c1`, the Potency is 4.69 µM (active).

As to `Cc1nc(Nc2ncc(C(=O)Nc3c(C)cccc3Cl)s2)cc(N2CCN(CCO)CC2)n1`, the Potency was 20.9 µM (active). For `Nc1cccc2c1CN(C1CCC(=O)NC1=O)C2=O` (stereo unspecified), the “activity, % of control (viability)” value was 99.7% [at 92.2 µM] (inactive).

On to `CC(c1cc2ccccc2s1)N(O)C(N)=O` (stereo unspecified), for which the “activity, % of control (viability)” value was 97.5% [at 92.2 µM] (inactive).

Turning to `CCC(C)(C)C(=O)O[C@H]1C[C@@H](C)C=C2C=C[C@H](C)[C@H](CC[C@@H]3C[C@@H](O)CC(=O)O3)[C@H]21`, the Potency is 7.1 µM (active). `COc1ccc2nc(S(=O)Cc3ncc(C)c(OC)c3C)[nH]c2c1` (stereo unspecified): the “activity, % of control (viability)” value is 92.6% (inactive). `O=C(CCCCCCC(=O)Nc1ccccc1)NO`: the Potency was 0.481 µM (active). On to `CC(=O)O[C@@]12CO[C@@H]1C[C@H](O)[C@@]1(C)C(=O)[C@H](O)C3=C(C)[C@@H](OC(=O)[C@H](O)[C@@H](NC(=O)OC(C)(C)C)c4ccccc4)C[C@@](O)([C@@H](OC(=O)c4ccccc4)[C@H]21)C3(C)C`, for which the “activity, % of control (viability)” value is 15.1% (inactive).

Consider `CNC(=O)c1cc(Oc2ccc(NC(=O)Nc3ccc(Cl)c(C(F)(F)F)c3)cc2)ccn1`, for which the Potency was 20.9 µM (active). As to `Oc1cn2c(n1)Nc1ccc(Cl)c(Cl)c1C2`, the Potency is 0.0066 µM (active). The same measure, in the same setting: next, `CC(C)C[C@H](NC(=O)[C@H](Cc1ccccc1)NC(=O)c1cnccn1)B(O)O`: 0.0148 µM (active).

The values are drawn from PubChem BioAssay (NCATS).
